Assay outcomes as filed in PubChem.
12-LOX inh – blocks human arachidonate 12S-lipoxygenase | P18054 | purified 12hLO, xylenol orange hydroperoxide absorbance | Potency, µM (doses to about 108 µM), hits mostly inhibitors | 1.1% of 580,000 active
Target sequence (P18054 whole entry, looked up): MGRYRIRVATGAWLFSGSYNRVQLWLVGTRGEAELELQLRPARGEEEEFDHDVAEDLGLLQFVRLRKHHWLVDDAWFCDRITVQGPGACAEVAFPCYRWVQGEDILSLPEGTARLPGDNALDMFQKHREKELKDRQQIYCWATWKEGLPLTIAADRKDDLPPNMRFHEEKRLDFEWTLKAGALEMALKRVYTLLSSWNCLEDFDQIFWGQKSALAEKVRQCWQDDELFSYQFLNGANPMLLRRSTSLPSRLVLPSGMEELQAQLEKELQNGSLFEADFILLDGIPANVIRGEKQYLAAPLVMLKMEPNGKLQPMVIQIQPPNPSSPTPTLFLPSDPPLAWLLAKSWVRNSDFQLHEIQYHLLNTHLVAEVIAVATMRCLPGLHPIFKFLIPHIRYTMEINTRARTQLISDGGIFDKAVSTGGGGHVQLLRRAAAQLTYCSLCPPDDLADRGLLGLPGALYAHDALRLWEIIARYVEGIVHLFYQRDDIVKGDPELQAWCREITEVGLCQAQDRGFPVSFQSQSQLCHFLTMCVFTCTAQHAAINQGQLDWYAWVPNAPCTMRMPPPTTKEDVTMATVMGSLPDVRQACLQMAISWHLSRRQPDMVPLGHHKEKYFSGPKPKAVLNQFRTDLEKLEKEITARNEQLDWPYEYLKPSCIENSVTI
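Purified human 12hLO at 150 nM in 25 mM Hepes, 0.01% Triton X-100, pH 7.0, preincubated 15 min at room temperature with compound. Reaction started with 40 uM arachidonic acid, 30 min at room temperature. Hydroperoxide measured by Fe-xylenol orange, 573/405 nm absorbance ratio.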
TGFb inhibitor – TGF-b pathway inhibition | HepG2 CAGA-GFP TGF-b/SMAD3 reporter, GFP fluorescence, 18 h; TGF-beta stimulated, 500 pg/mL final | AID 588855 | 1.2% of 410,000 active | Potency, µM (highest dose often 46.1 µM), usual class: inhibitors; further: nearly all actives have a fitted effect of over 65% in size
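GFP signal (ex488/em500-530) from TGF-beta-stimulated HEPG2 CAGA-GFP cells, 500 pg/mL final, 18 h at 37 degrees C in DMEM plus 1% FBS, normalized to unstimulated and DMSO-stimulated controls.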
ATXN viability – viability counter-screen for ATXN expression inhibitors | 0.49% of 400,000 active | Potency, µM (titrated, usually from 56.7 µM), hits mostly cytotoxic | S2 cells (HEK-293 line with an ATXN2-luciferase reporter) viability, CellTiter-Fluor protease fluorescence, 24 h; further: nearly all actives have a fitted effect of over 40% in size
HepG2 tox-1 – kills HepG2 cells in TGF-b inhibitor counter-screen; AID 588856; 0.76% of 410,000 active; HepG2 CAGA-GFP viability, ATP luminescence, 18 h; Potency, µM (top dose mostly 46.1 µM), hits mostly cytotoxic
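HepG2 CAGA-GFP cells (1000/well, DMEM with 1% FBS) received compound, then TGF-beta at 500 pg/mL final, and were incubated 18 hours at 37 degrees C. Viability was read by CellTiter-Glo luminescence. Media-only wells were set as complete cell-killing and DMSO as no toxicity.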
ATXN2 expr inh – reduces ATXN2 reporter expression in HEK-293 cells; HEK-293 ATXN2-luciferase reporter, luminescence, 24 h; Potency, µM (top dose mostly 57 µM), hits mostly inhibitors; 0.72% of 360,000 active; AID 1745845; further: nearly all actives have a fitted effect of over 55% in size
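qHTS (up to 57 uM final) was run with 24 h compound exposure of reporter cells at 37 °C. Each well was multiplexed: SteadyGlo luminescence measured ATXN2-luciferase expression after a fluorogenic Gly-Phe-AFC viability readout (25 uM final).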
TGFb confirm – TGF-b pathway inhibition, cherry-pick retest; Potency, µM (doses to about 46.1 µM), hits mostly inhibitors; shares compounds with TGFb inhibitor; AID 720534; HepG2 CAGA-GFP TGF-b reporter, GFP fluorescence, 18 h; cells stimulated with TGF-beta, 500 pg/mL; 63% of 1,600 active; further: nearly all actives have a fitted effect of over 65% in size
HepG2 tox-2 – HepG2 cytotoxicity, TGF-b inhibitor counterscreen; shares compounds with TGFb inhibitor; HepG2 CAGA-GFP viability, ATP luminescence, 18 h; cells stimulated with TGF-beta, 500 pg/mL; Potency, µM (series often up to 46.1 µM), most hits filed as inhibitors; 27% of 1,600 active; AID 720535; further: nearly all actives have a fitted effect of over 70% in size
CCL64 TGFb inh – blocks TGF-b signaling in CCL64 reporter cells | shares compounds with TGFb inhibitor | CCL64 CAGA-GFP reporter, TGF-b stimulated, GFP fluorescence, 18 h | Potency, µM (top dose mostly 46.1 µM), usual class: inhibitors | 41% of 1,600 active; further: nearly all actives have a fitted effect of over 65% in size
TGFb COP inh – validation of TGF-b inhibitors in HepG2 COP promoter reporter; shares compounds with TGFb inhibitor; HepG2 COP-GFP TGF-b reporter, GFP fluorescence, 18 h; cells stimulated by added recombinant TGF-beta; Potency, µM (titrated, usually from 46.1 µM), actives largely listed as inhibitors; 3% of 1,600 active; AID 720537; further: nearly all actives have a fitted effect of over 70% in size
A number is an active result; i = inactive; ? = inconclusive; nt = not tested or not shown; [ ] = remark or other dose. In the library only some 2.7% were active in any assay of this set; here they are far more common. The call rests on the fitted dose curve; in most records, active means well fitted curve in the direction sought with a large enough effect; inconclusive means small, poorly fitted or top-dose-only effect, or another doubt; inactive means no such curve, though single readings can be large; an effect the other way counts as inactive or inconclusive.

SMILES | 12-LOX inh | TGFb inhibitor | ATXN viability | HepG2 tox-1 | ATXN2 expr inh | TGFb confirm | HepG2 tox-2 | CCL64 TGFb inh | TGFb COP inh
CC1(C(=O)OCC(=O)c2ccc3ccccc3c2)CC1(Cl)Cl (centres undefined) | i | nt | nt | nt | nt | nt | nt | nt | nt
CC(C)C[C@H]1CNC(=S)N1C[C@H]1CCCN1C[C@H](CC(C)C)N1C[C@H](Cc2ccc(O)cc2)N(CC2CCCCCC2)C1=S | i | 6.3µM | 22µM | 11µM | ? | ? | ? | ? | i
O=S(=O)(c1cccc(NC(=S)N2CCN(c3ccccc3)CC2)c1)C(F)F | i | ? | i | i | ? | nt | nt | nt | nt
O=C(NC1CCCCC1)C(c1cccnc1)N(C(=O)CCl)c1cccc(Cl)c1 (centres undefined) | ? | 10µM | 11.2µM | 22.4µM | 20µM | 5.8µM | 9.2µM | 4.61µM | ?
CCC(CO)Oc1cc(NCc2ccccc2)c2ncn(C(C)C)c2c1 (centres undefined) | ? | ? | ? | i | i | nt | nt | nt | nt
O=C(Nc1cccc(C(F)(F)F)c1)C1Cc2c(-c3ccc(Cl)cc3)ccnc2O1 (centres undefined) | ? | 8.9µM | ? | i | i | ? | ? | ? | i
Cc1ccc(-n2c(SCC(=O)Nc3ccccc3Cl)nc3c(=O)[nH]cnc32)cc1 | i | nt | nt | nt | nt | nt | nt | nt | nt
COc1ccc(/C=C2/CSC/C(=C/c3ccc(OC)c(OC)c3)C2=O)cc1OC | i | 6.31µM | 3.98µM | i | 5.62µM | 1.3µM | 3.26µM | 2.31µM | i
COc1cc2c(cc1OC)C1CC(=O)C(CC(C)C)CN1CC2 (centres undefined) | ? | i | i | i | i | nt | nt | nt | nt
COc1cccc(N=Cc2ccc(N(C)C)cc2)c1 | i | nt | nt | nt | nt | nt | nt | nt | nt
COc1ccc(NC(=O)Cn2ccn(-c3ccc(OC)cc3)c2=O)cc1 | i | nt | nt | nt | nt | nt | nt | nt | nt
CN(Cc1ccsc1)C(=O)CC1CCCC1 | i | nt | nt | nt | nt | nt | nt | nt | nt
COC(=O)c1sc(NC(=O)c2ccco2)nc1C | i | i | i | i | i | nt | nt | nt | nt
CCCCNC(=S)NCCN1CCCCC1 | ? | i | i | i | i | nt | nt | nt | nt
O=C(NC1CCCCCC1)c1cc2c(s1)-c1ccsc1CC2 | i | nt | nt | nt | nt | nt | nt | nt | nt
COc1cccc(-c2cnc3c(NC=O)cc(-c4cccc(NC(C)=O)c4)cn23)c1 | i | 7.1µM | i | i | i | 5.8µM | ? | 15µM | i
CCC(=O)Nc1nc2ccc(S(C)(=O)=O)cc2s1 | i | i | i | i | i | nt | nt | nt | nt
COc1ccc(CCNC(=O)NCCc2c[nH]c3ccccc23)cc1OC | i | i | i | i | i | nt | nt | nt | nt
O=C(CCN1CCc2ccccc2C1)c1ccc2c(c1)OCCO2 | nt | ? | i | 7.1µM | i | nt | nt | nt | nt
CCc1ccc(S(=O)(=O)Nc2c(NC3CCCCC3)c3ccccc3oc2=O)cc1 | nt | 16µM | i | i | i | ? | i | i | i
CCOc1ccc(-n2cc(C(=O)c3cc(Cl)ccc3O)cc(C#N)c2=O)cc1 | i | 13µM | nt | i | i | i | ? | ? | i
Cc1csc2c(N3CCN(C(=O)c4ccc(C(C)(C)C)cc4)CC3)ncnc12 | i | 11µM | i | i | nt | 9.2µM | i | ? | i
CC(=O)c1c(C)oc2ccc(N(C(C)=O)S(=O)(=O)c3ccc(Br)cc3)cc12 | i | ? | i | i | i | nt | nt | nt | nt
C/C=C\C=C\C(=O)Nc1cccc(C2=NOC3(C2)C[C@@H](C(N)=O)N(C(=O)C(c2ccccc2)c2ccccc2)C3)c1 (some centres undefined) | 8.91µM | ? | i | i | i | nt | nt | nt | nt
Nc1nc(CN2CCN(C(=O)c3cccc(F)c3)CC2)nc2ccccc12 | i | nt | nt | nt | nt | nt | nt | nt | nt
SMILES | 12-LOX inh | TGFb inhibitor | ATXN viability | HepG2 tox-1 | ATXN2 expr inh | TGFb confirm | HepG2 tox-2 | CCL64 TGFb inh | TGFb COP inh
CCOCCn1c(NCCOC)nc2c1c(=O)[nH]c(=O)n2C | i | nt | nt | nt | nt | nt | nt | nt | nt
CC(=O)N1CCN(c2ccc(NC(=O)c3ccc([N+](=O)[O-])o3)cc2Cl)CC1 | ? | 6.3µM | ? | i | i | 4.6µM | 18µM | 12µM | i
CN(Cc1ccc(C(=O)NCC(F)(F)F)cc1)C(=O)c1ccc(F)cc1 | i | nt | nt | nt | nt | nt | nt | nt | nt
O=C(c1ccc(F)cc1)C(CN1CCOCC1)c1ccccc1 (centres undefined) | i | 3.5µM | nt | 18µM | ? | 7.3µM | 16µM | 3.7µM | ?
O=C(O)C12CC3CC(CC(Cl)(C3)C1)C2 | i | nt | nt | nt | nt | nt | nt | nt | nt
COc1ccc(Cl)cc1S(=O)(=O)N1CCN(C(=O)c2cc(-c3ccc(Br)cc3)n[nH]2)CC1 | i | 8.9µM | nt | i | nt | nt | nt | nt | nt
O=C(Nc1nc2c(s1)CCCC2)c1cccs1 | i | i | i | 10µM | i | nt | nt | nt | nt
CCn1nc(C(=O)OC(C(=O)c2c[nH]c3ccccc23)c2ccccc2)c2ccccc2c1=O (centres undefined) | i | 11.2µM | i | i | i | 20.6µM | i | ? | i
COC(=O)c1sc(NC(=O)c2cc(-c3ccccc3)nc3ccccc23)c(C#N)c1C | i | 5µM | ? | i | ? | 4.6µM | ? | 3.3µM | i
CCC(O)c1cnc(OCc2ccccc2)nc1OCc1ccccc1 (centres undefined) | i | ? | i | 14µM | nt | nt | nt | nt | nt
O=C(c1ccco1)N1CCN(c2ncnc3scc(-c4ccc(F)cc4)c23)CC1 | i | 18µM | i | i | i | 16µM | i | i | i
C=CC(=O)Nc1cccc(Oc2ccnc3[nH]ccc23)c1 | nt | ? | 8.9µM | i | i | nt | nt | nt | nt
CC(=O)Nc1ccc(N=Cc2c(O)c(C(=O)Nc3ccccc3)cc3ccccc23)cc1 | i | 7.1µM | i | i | nt | i | 12µM | 4.6µM | i
O=C(Cc1cccs1)Nc1nc2c(ccc3ccccc32)s1 | i | 14µM | i | i | i | 16µM | i | ? | i
CCc1nc2ccc(C(=O)NCCc3ccccn3)cn2c1N(C)Cc1nccs1 | i | i | i | i | i | nt | nt | nt | nt
COc1ccc(NC(=S)N(CCCN2CCCC2)Cc2cccn2Cc2ccc(Cl)cc2)cc1Cl | i | 3.2µM | nt | 6.3µM | nt | ? | ? | ? | i
